Data as given in PubChem BioAssay (EPA / NIEHS).
Values joined by “and” are separate entries in the source; they are usually repeats but may differ in a detail not shown here. Equal values may be shown once. Some structures have more than one record in an assay (separate samples or runs), and their calls can disagree. Active and inactive are the calls of the source. The calls were made as follows: active = hit-call score of the fitted dose curve at least 0.9, where 1 is the maximum; inactive = score below 0.9.

Legend:
[1] = ATG_GLI_CIS: Attagene CIS-FACTORIAL HepG2 Assay for human Zinc Finger Protein GLI1 (AID 2282945); details: HepG2, Attagene cis-factorial reporter mRNA, GLI element; actives raise or lower the signal
Outline: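 Transiently transfected HepG2 cells report endogenous transcription factor activity via cis-element-driven reporter units. After 24 h compound exposure, reporter mRNA was measured by RT-PCR with capillary electrophoresis; bidirectional fitting against DMSO baseline.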

[2] = molecular target: Bile acid receptor (Homo sapiens) (UniProt Q96RI1); experiment: ATG_IR1_CIS: Attagene CIS-FACTORIAL HepG2 Assay for human Nuclear Receptor Subfamily 1 Group H Member 4 (NR1H4), IR1 submotif (AID 2282946); details: IR1 reporter transcription, actives raise or lower the signal
Outline: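 Fluorescence of capillary-separated, HpaI-digested RT-PCR reporter products gave IR1-element mRNA induction in HepG2 cells 24 h after dosing. Endogenous transcription factors drove the cis-regulated reporters; activity was fitted bidirectionally against DMSO.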

[3] = ATG_GRE_CIS: Attagene CIS-FACTORIAL HepG2 Assay for human Glucocorticoid Response Elements (GRE) (AID 2282947); details: HepG2 GRE cis-reporter, Attagene multiplex mRNA; actives raise or lower the signal
Outline: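 Read-out: fluorescent reporter-transcript fragments separated by capillary electrophoresis after RT-PCR. Transiently transfected HepG2 cells carrying cis-element-driven reporter units were dosed for 24 h; gain or loss of signal fitted against DMSO control.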

[4] = ATG_ISRE_CIS: Attagene CIS-FACTORIAL HepG2 Assay for human Interferon Regulatory Factor 1 (IRF1) binding to an Interferon-Stimulated Response Element (ISRE) (AID 2282948); details: HepG2 ISRE cis-reporter (Attagene), mRNA transcription readout; actives raise or lower the signal
Outline: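 Endogenous transcription factor activity read as reporter transcript abundance via RT-PCR and capillary electrophoresis. HepG2 cells transiently transfected, 24 h chemical exposure. Gain or loss fitted against DMSO baseline.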

[5] = ATG_M_32_CIS: Attagene CIS-FACTORIAL HepG2 Assay for M32 Transcription Factor (Internal Marker) (AID 2282949); details: HepG2 Attagene cis-factorial M32 reporter, mRNA; actives raise or lower the signal;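 also: background control marker of the multiplexed CIS panel rather than a real target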
Outline: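 Using DMSO as baseline, bidirectional curve fits were applied to reporter mRNA signals. These came from transiently transfected HepG2 cells exposed for 24 h, with RNA analysed by RT-PCR, FAM primer extension, HpaI digestion and CE.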

[6] = ATG_M_06_CIS: Attagene CIS-FACTORIAL HepG2 Assay for M06 Transcription Factor (Internal Marker) (AID 2282950); details: HepG2 Attagene CIS-FACTORIAL M06 internal marker reporter; actives raise or lower the signal
Outline: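 Read-out is fluorescence of labelled reporter cDNA fragments resolved by capillary electrophoresis after RT-PCR. Cells: HepG2 carrying transfected cis-promoter reporter units, treated 24 h. Gain or loss of signal fitted relative to DMSO.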

[7] = molecular target: Hypoxia-inducible factor 1-alpha (Homo sapiens) (UniProt Q16665); experiment: ATG_HIF1a_CIS: Attagene CIS-FACTORIAL HepG2 Assay for human Hypoxia Inducible Factor 1 (HIF1A) (AID 2282951); details: HepG2 Attagene cis-factorial HIF1a reporter transcription; actives raise or lower the signal
Outline: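 HepG2 cells transiently transfected with multiple cis-regulated reporter transcription units measure endogenous transcription factor activity. After 24 h exposure, reporter mRNA is quantified by RT-PCR with 6-FAM labelling, HpaI digestion and capillary electrophoresis. Bidirectional fitting against DMSO.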

[8] = molecular target: Hepatocyte nuclear factor 6 (Homo sapiens) (UniProt Q9UBC0); experiment: ATG_HNF6_CIS: Attagene CIS-FACTORIAL HepG2 Assay for human Hepatocyte Nuclear Factor 6 (HNF6) (AID 2282952); details: HepG2 Attagene cis-factorial HNF6 reporter transcription; actives raise or lower the signal
Outline: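 First, HepG2 cells were transfected with the multiplexed cis reporter library and dosed with chemical for 24 h. Next, RNA was reverse-transcribed, PCR-amplified and fluorescently labelled. Finally, HpaI-digested fragments were read by capillary electrophoresis.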

[9] = molecular target: Heat shock factor protein 1 (Homo sapiens) (UniProt Q00613); experiment: ATG_HSE_CIS: Attagene CIS-FACTORIAL HepG2 Assay for human Heat Shock Transcription Factor 1 (HSE) (AID 2282953); details: HepG2 HSE cis-reporter, Attagene RNA transcription; actives raise or lower the signal
Outline: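 HepG2, transient MRTU transfection, cis-promoter reporters (endogenous TF activity). 24 h compound. RNA → oligo(dT) RT → PCR → 6-FAM primer extension → HpaI cut → CE. Bidirectional fit vs DMSO.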

[10] = ATG_MRE_CIS: Attagene CIS-FACTORIAL HepG2 Assay for human Metal Responsive Element (MRE) (AID 2282954); details: HepG2 MRE cis-reporter transcription, Attagene multiplex; actives raise or lower the signal
Outline: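 RT-PCR/capillary electrophoresis readout of reporter mRNA, 24 h post-dosing, in HepG2 cells transfected with multiplexed cis-regulated reporter constructs. Gain or loss of signal fitted bidirectionally against DMSO baseline.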

Measured: AC50

Heat shock factor protein 1 (Homo sapiens), sequence (Q00613 whole entry, looked up): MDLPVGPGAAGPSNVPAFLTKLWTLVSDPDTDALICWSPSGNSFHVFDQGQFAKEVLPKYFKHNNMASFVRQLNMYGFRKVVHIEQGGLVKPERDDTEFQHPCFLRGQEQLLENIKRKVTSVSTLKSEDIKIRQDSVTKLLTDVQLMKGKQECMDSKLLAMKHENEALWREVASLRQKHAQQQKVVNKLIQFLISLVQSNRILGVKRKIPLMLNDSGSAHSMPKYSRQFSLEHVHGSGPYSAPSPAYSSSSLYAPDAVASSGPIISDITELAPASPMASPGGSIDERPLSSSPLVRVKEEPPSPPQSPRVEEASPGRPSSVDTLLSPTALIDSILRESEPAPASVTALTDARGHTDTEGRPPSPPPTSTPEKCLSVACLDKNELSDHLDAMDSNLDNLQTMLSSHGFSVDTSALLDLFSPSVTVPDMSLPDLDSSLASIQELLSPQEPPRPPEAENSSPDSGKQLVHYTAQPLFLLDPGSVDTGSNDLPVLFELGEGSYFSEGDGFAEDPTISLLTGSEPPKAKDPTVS
Hepatocyte nuclear factor 6 (Homo sapiens), sequence (Q9UBC0 whole entry, looked up, the tested form may be a part): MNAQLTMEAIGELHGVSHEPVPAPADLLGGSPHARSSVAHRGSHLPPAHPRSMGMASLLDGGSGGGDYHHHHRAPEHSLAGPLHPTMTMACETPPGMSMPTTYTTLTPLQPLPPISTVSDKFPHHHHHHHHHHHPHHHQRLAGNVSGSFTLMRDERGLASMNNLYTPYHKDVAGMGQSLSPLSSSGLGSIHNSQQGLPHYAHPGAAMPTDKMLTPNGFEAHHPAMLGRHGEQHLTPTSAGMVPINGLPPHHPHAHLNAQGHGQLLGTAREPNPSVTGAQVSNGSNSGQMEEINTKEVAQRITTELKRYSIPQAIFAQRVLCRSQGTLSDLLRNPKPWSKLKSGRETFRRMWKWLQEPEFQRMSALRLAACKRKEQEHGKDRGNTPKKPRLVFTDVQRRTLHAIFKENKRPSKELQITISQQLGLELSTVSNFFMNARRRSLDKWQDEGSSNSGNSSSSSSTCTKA
Hypoxia-inducible factor 1-alpha (Homo sapiens), sequence (Q16665 whole entry, looked up): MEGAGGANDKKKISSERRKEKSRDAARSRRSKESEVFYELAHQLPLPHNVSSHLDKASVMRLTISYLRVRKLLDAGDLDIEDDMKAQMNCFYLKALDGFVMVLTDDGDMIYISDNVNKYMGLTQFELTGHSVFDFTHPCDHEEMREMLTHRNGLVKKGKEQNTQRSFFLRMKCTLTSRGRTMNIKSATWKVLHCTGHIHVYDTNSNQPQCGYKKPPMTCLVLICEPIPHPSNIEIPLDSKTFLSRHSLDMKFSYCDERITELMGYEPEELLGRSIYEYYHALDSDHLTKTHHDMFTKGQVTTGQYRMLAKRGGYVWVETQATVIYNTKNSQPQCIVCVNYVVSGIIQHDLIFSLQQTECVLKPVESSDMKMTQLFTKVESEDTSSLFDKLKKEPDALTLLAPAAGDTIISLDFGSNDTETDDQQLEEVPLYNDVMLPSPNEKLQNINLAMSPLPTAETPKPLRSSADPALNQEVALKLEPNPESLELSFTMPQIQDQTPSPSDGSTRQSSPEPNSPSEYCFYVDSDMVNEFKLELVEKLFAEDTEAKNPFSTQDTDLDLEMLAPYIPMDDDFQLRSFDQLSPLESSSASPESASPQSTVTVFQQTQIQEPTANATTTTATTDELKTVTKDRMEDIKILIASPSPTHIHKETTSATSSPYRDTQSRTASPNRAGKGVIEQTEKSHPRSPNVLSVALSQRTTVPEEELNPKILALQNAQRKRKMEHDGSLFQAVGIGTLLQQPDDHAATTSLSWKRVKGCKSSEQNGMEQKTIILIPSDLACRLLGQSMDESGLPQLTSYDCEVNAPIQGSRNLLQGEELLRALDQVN
Bile acid receptor (Homo sapiens), sequence (Q96RI1 whole entry, looked up): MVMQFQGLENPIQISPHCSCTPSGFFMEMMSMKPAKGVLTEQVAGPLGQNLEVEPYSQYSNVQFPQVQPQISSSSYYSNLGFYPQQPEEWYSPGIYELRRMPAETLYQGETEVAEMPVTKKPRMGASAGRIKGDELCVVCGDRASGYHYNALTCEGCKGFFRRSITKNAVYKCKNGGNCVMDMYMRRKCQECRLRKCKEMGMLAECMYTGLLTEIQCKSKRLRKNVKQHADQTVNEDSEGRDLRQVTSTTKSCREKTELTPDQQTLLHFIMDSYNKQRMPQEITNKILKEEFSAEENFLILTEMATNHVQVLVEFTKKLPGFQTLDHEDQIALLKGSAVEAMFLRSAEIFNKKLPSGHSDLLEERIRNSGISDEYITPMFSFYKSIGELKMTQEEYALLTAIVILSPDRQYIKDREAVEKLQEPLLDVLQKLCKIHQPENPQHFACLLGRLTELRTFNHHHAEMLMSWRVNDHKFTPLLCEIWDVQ

CS/C(C)=N/OC(=O)N(C)SN(C)C(=O)O/N=C(\C)SC
inactive: all assays above

CCOP(=S)(OCC)SCn1c(=O)oc2cc(Cl)ccc21
active: [7] 28.8 µM | [9] 78.7 µM
not listed: [4] | [10]
inactive: all other assays above

COC(=O)c1ccccc1C(=O)OC
not listed: [10]
inactive: all other assays above

CCCC1COC(Cn2cncn2)(c2ccc(Cl)cc2Cl)O1 (configuration not stated)
active: [7] 50 µM
inactive: [1] | [2] | [3] | [5] | [6] | [7] | [8] | [9]

COc1ccc(C(c2ccc(OC)cc2)C(Cl)(Cl)Cl)cc1
active: [2] 21.6 µM | [7] 3.88 µM
inactive: [1] | [2] | [3] | [5] | [6] | [7] | [8] | [9]

Cc1c(F)c(F)c(COC(=O)C2C(/C=C(\Cl)C(F)(F)F)C2(C)C)c(F)c1F (configuration not stated)
inactive: all assays above

COC(=O)C=C(C)OP(=O)(OC)OC
not listed: [4] | [10]
inactive: all other assays above

CNC(=O)ON=CC(C)(C)SC
inactive: [1] | [2] | [3] | [4] | [5] | [6] | [7] | [8]
active: [4] 167 µM

N#Cc1cc(Br)c(O)c(Br)c1
not listed: [4] | [10]
inactive: all other assays above

CCCN(CCC)c1c([N+](=O)[O-])cc(S(N)(=O)=O)cc1[N+](=O)[O-]
not listed: [10]
inactive: all other assays above

CCCCNC(=O)OCC#CI
active: [1] 51.8 µM | [2] 160 µM | [9] 25.6 µM
inactive: [1] | [2] | [3] | [5] | [6] | [7] | [8] | [9]

O=C(O)COc1nc(Cl)c(Cl)cc1Cl
not listed: [4] | [10]
inactive: all other assays above

COP(N)(=O)SC (configuration not stated)
not listed: [10]
inactive: all other assays above

COC(=O)C(C)Oc1ccc(Oc2ccc(Cl)cc2Cl)cc1 (configuration not stated)
active: [2] 76.5 µM
inactive: [1] | [2] | [3] | [5] | [6] | [7] | [8] | [9] | [10]

Cc1ccc(-c2c(Cl)nc(C#N)n2S(=O)(=O)N(C)C)cc1
not listed: [10]
inactive: all other assays above

Oc1ccccc1-c1ccccc1
active: [1] 23 µM | [9] 189 µM
inactive: [1] | [5] | [6] | [7] | [8] | [9]

C#CCOS(=O)OC1CCCCC1Oc1ccc(C(C)(C)C)cc1 (configuration not stated)
active: [7] 2.4 µM
not listed: [4] | [10]
inactive: all other assays above

CCOC(=O)C(Cl)Cc1cc(-n2nc(C)n(C(F)F)c2=O)c(F)cc1Cl (configuration not stated)
not listed: [10]
inactive: all other assays above

COc1nc(NC(C)C)nc(NC(C)C)n1
not listed: [10]
inactive: all other assays above

C=CCC1=C(C)C(OC(=O)C2C(C=C(C)C)C2(C)C)CC1=O (configuration not stated)
active: [1] 67.2 µM [middle of 5 runs] | [2] 54.7 µM | [5] 107 µM | [7] 35 µM [middle of 4 runs] | [9] 74.8 µM [middle of 6 runs] | [10] 43.8 µM [middle of 6 runs]
inactive: [1] | [2] | [3] | [5] | [6] | [7] | [8]

CC(C)C1(C)N=C(c2nc3ccccc3cc2C(=O)O)NC1=O (configuration not stated)
not listed: [4] | [10]
inactive: all other assays above

C=CCC1=C(C)[C@@H](OC(=O)[C@@H]2[C@@H](C=C(C)C)C2(C)C)CC1=O
not listed: [10]
inactive: all other assays above

N#CC(CCc1ccc(Cl)cc1)(Cn1cncn1)c1ccccc1 (configuration not stated)
not listed: [10]
inactive: all other assays above

CC(Oc1ccc(Cl)cc1Cl)C(=O)O (configuration not stated)
not listed: [4] | [10]
inactive: all other assays above

N#Cc1nn(-c2c(Cl)cc(C(F)(F)F)cc2Cl)c(N)c1S(=O)C(F)(F)F (configuration not stated)
inactive: [1] | [2] | [3] | [4] | [5] | [6] | [7] | [8]
active: [3] 29 µM | [8] 44.7 µM

COc1nc(C)nc(NC(=O)NS(=O)(=O)c2ccccc2CCC(F)(F)F)n1
inactive: all assays above

CCNc1nc(Cl)nc(NC(C)C)n1
not listed: [2] | [4]
inactive: all other assays above

O=C(Nc1ccccc1)Nc1ccnc(Cl)c1
active: [10] 37 µM
not listed: [4]
inactive: all other assays above

COP(=S)(OC)Oc1nc(Cl)c(Cl)cc1Cl
active: [1] 64.9 µM
not listed: [4]
inactive: all other assays above

OC(c1ccc(Cl)cc1)(c1cncnc1)c1ccccc1Cl (configuration not stated)
active: [3] 0.622 µM | [9] 69 µM
inactive: [1] | [3] | [5] | [6] | [7] | [8] | [9]

CC(C)Oc1cc(-n2nc(C(C)(C)C)oc2=O)c(Cl)cc1Cl
active: [9] 50 µM | [10] 25.1 µM
not listed: [4]
inactive: all other assays above

COc1nc(C)nc(NC(=O)NS(=O)(=O)c2ccccc2Cl)n1
not listed: [2] | [4] | [10]
inactive: all other assays above

C=CC1(C)OC(=O)N(c2cc(Cl)cc(Cl)c2)C1=O (configuration not stated)
not listed: [4] | [10]
inactive: all other assays above

CN(C)C(=S)SSC(=S)N(C)C
not listed: [4]
inactive: all other assays above

CC1COC(Cn2cncn2)(c2ccc(Oc3ccc(Cl)cc3)cc2Cl)O1 (configuration not stated)
active: [10] 3.17 µM
not listed: [4]
inactive: all other assays above

CC1=C(C(=O)Nc2ccccc2)SCCO1
not listed: [4]
inactive: all other assays above

CNC(=S)S
inactive: [1] | [3] | [5] | [6] | [7] | [8] | [9]
active: [9] 83 µM

CCOC(=O)CC(SP(=S)(OC)OC)C(=O)OCC (configuration not stated)
active: [7] 24.4 µM | [10] 100 µM and 13.2 µM
inactive: [1] | [3] | [5] | [6] | [7] | [8] | [9]

CCCCC(CC)COC(=O)c1ccccc1C(=O)OCC(CC)CCCC (configuration not stated)
not listed: [4] | [9]
inactive: all other assays above

CCON=C(CC)C1=C(O)CC(c2c(C)cc(C)cc2C)CC1=O (configuration not stated)
not listed: [4] | [10]
inactive: all other assays above

Fc1ccc(Oc2ccnc3cc(Cl)cc(Cl)c23)cc1
not listed: [4]
inactive: all other assays above

Cc1cc(Cl)ccc1OCC(=O)O
not listed: [2] | [10]
inactive: all other assays above

CO/C=C(/C(=O)OC)c1ccccc1Oc1cc(Oc2ccccc2C#N)ncn1
active: [9] 168 µM and 155 µM and 170 µM
inactive: [1] | [3] | [4] | [5] | [6] | [7] | [8] | [9]

COc1cnc(OC)n2nc(NS(=O)(=O)c3c(OCC(F)F)cccc3C(F)(F)F)nc12
not listed: [2] | [4]
inactive: all other assays above

O=C(O)c1nc(Cl)ccc1Cl
not listed: [2]
inactive: all other assays above

CC(C)(C)c1ccc(CSc2cnn(C(C)(C)C)c(=O)c2Cl)cc1
active: [7] 0.407 µM | [9] 21.8 µM
not listed: [4] | [10]
inactive: all other assays above

CCOc1cc(Oc2ccc(C(F)(F)F)cc2Cl)ccc1[N+](=O)[O-]
active: [10] 22 µM
not listed: [4]
inactive: all other assays above

CCNc1nc(Cl)nc(NCC)n1
not listed: [4]
inactive: all other assays above

CON(C)C(=O)Nc1ccc(Cl)c(Cl)c1
not listed: [2] | [4] | [10]
inactive: all other assays above

CCCCNC(=O)n1c(NC(=O)OC)nc2ccccc21
not listed: [4]
inactive: all other assays above

CCc1nn(C)c(C(=O)NCc2ccc(C(C)(C)C)cc2)c1Cl
active: [10] 2.3 µM
not listed: [4]
inactive: all other assays above

CCCCOC(=O)c1ccccc1C(=O)OCCCC
inactive: [1] | [3] | [5] | [6] | [7] | [8] | [9]
active: [7] 59.5 µM

COC(=O)N(OC)c1ccccc1COc1ccn(-c2ccc(Cl)cc2)n1
not listed: [4] | [10]
inactive: all other assays above
